Screens as filed in PubChem.
GDH-TPI counter-1 – GDH-TPI coupled enzyme inhibition counter-screen | AID 588335 | GDH-TPI coupled enzyme counterscreen, NADH absorbance | 360,000 compounds, 1.2% hits | inhibition, % at 4.8 µM; in the data active = inhibition above about 30%
Mtb betalactam – beta-lactam sensitization of Mtb H37Rv; 330,000 compounds, 0.27% hits; M. tuberculosis H37Rv growth with meropenem, percent inhibition; inhibition, % at 25 µM;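 note: growth measured after seven days incubation then overnight dye step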
VHR inh abs – inhibitors of human VHR1 phosphatase (DUSP3); AID 1654; recombinant VHR phosphatase, pNPP absorbance; P51452; inhibition, % at 13.3 µM; 290,000 compounds, 0.52% hits; in the data active = inhibition above about 50%
Target sequence (P51452 whole entry, looked up): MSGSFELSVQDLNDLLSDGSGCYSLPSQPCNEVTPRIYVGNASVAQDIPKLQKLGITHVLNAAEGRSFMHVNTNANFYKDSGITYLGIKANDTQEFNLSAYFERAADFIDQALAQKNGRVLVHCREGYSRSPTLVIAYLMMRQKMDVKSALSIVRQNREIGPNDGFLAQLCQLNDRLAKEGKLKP
FBA Mtb inh – Mtb fructose-bisphosphate aldolase inhibition; purified M. tuberculosis FBA, fluorescence read-out; inhibition, % at 1 µM; P9WQA3; AID 588726; 360,000 compounds, 2.3% hits; in the data active = inhibition above about 27%
Target sequence (P9WQA3 whole entry, looked up): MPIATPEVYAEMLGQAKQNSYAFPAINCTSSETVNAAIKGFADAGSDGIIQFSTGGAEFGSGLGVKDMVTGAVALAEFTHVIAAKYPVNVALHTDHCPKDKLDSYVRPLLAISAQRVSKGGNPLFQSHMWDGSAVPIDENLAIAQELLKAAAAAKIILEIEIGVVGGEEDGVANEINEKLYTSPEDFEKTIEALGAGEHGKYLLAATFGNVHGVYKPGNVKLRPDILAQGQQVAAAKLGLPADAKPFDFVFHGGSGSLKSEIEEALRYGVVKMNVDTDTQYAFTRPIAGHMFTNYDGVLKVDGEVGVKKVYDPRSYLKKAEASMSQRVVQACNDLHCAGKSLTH
Mtb hypoxia inh – reduces hypoxia-regulated biosensor signal in M. tuberculosis; M. tuberculosis hypoxia-regulated fluorescent reporter, fluorescence; fluorescence inhibition, % (test concentration not listed); 300,000 compounds, 0.1% hits; AID 1159583; in the data active = fluorescence inhibition mostly above about 23%, no sharp cut-off; inactive = mostly below about 17%
Mtb FBA inh conf – confirmation of M. tuberculosis fructose-bisphosphate aldolase inhibitors. shares compounds with FBA Mtb inh. purified M. tuberculosis FBA, fluorescence read-out. inhibition, % at 1 µM. 5,600 compounds, 78% hits; in the data active = inhibition above about 27%
GDH-TPI counter-2 – counter-screen for M. tuberculosis FBA inhibitors: GDH-TPI coupled enzyme inhibition. shares compounds with FBA Mtb inh. GDH-TPI coupled enzyme counterscreen, fluorescence. inhibition, % at 1 µM. 5,600 compounds, 81% hits. AID 652141; in the data active = inhibition above about 10%
GDH-TPI dose – GDH-TPI dose response counter-screen for Mtb FBA | shares compounds with FBA Mtb inh | GDH-TPI coupled enzyme assay, fluorescence, artifact counterscreen | IC50, µM | 170 compounds, 79% hits | AID 652145
Numbers stand for hits; i = inactive; nt = no result given; + = active, no number; ! = not confirmed by another sample. Only some compounds are listed: those with a hit (about 3.6% of all), similar ones and a draw of the others. Unless noted, the rule behind the calls is not given here.

SMILES	GDH-TPI counter-1	Mtb betalactam	VHR inh abs	FBA Mtb inh	Mtb hypoxia inh	Mtb FBA inh conf	GDH-TPI counter-2	others
COc1ccc(CCNC(=O)COc2ccc(S(=O)(=O)N3CCOCC3)cc2C)cc1	i	i	i	105	i	126	104
COC(=O)c1[nH]c2ccc(Cl)cc2c1NC(=O)Oc1ccccc1	i	i	i	66	nt	i	i
COc1ccc(Cc2c(-c3ccc(OC)c(OC)c3)nc3c(C)cc(Br)cn23)c(C)c1	nt	nt	nt	i	nt	nt	nt
COc1ccc(-n2c(C)cc(C)c(C(C)=O)c2=S)cc1	i	i	i	i	i	nt	nt
CC1COC(=O)C(Cc2ccc(F)cc2)CCC=CCC(CC(=O)N(CCO)Cc2ccccc2)C(=O)N1 (stereo not given)	nt	nt	nt	nt	i	nt	nt
Cc1c(O)ccc2c(CN3CCN(C/C=C/c4ccccc4)CC3)cc(=O)oc12	i	i	i	64.0	i	73.9	56.4
O=C(NC1CCC(=O)N(CCC(Sc2ccc(Br)cc2)c2ccccc2)CC1)OCc1ccccc1 (stereo not given)	nt	nt	nt	nt	i	nt	nt
CCCn1c(O)c(N=NC(=O)CNC(=O)/C=C/c2ccc(OC)cc2)c2ccccc21	i	i	i	i	i	nt	nt
O=C(CSc1ccc(Cl)cc1)Nc1cccc(-c2nc3ccccc3[nH]2)c1	i	i	i	35	i	+	+
C=C1CCN(C(C(=O)OCc2ccc(C)cc2)C(C)C)S(=O)(=O)c2ccccc21 (stereo not given)	nt	nt	nt	nt	i	nt	nt
CC1CN(C(C)CO)C(=O)c2cc(NC(=O)c3ccncc3)ccc2OC1CN(C)C(=O)NC1CCCCC1 (stereo not given)	nt	nt	nt	nt	i	nt	nt
O=c1cc(-c2ccc(O)cc2)oc2ccccc12	i	i	i	i	nt	nt	nt
Cc1ccc(SCC(=O)NN=Cc2ccco2)cc1	nt	nt	nt	nt	i	nt	nt
CN(C)CCCNC(=S)N(CCCO)Cc1cc2cc3c(cc2[nH]c1=O)OCO3	i	i	i	i	i	nt	nt
COc1ccc(C2C=C3CN(C(=O)OC(C)(C)C)S(=O)(=O)C3CC2OC(=O)c2ccc(C(F)(F)F)cc2)cc1 (stereo not given)	nt	nt	nt	nt	i	nt	nt
O=C(/C=C/c1cccc(F)c1)Nc1ccc(S(=O)(=O)Nc2ncccn2)cc1	i	i	i	93	i	29	i	GDH-TPI dose=i
Cc1ccc(-n2nc3cc(C)c(N)cc3n2)cc1	i	i	i	i	i	nt	nt
Brc1ccc(-c2nnc(-c3ccco3)o2)cc1	i	i	i	60	i	149	145
O=C(O)CCN1C(=O)c2ccc(NC(=O)C(c3ccccc3)c3ccccc3)cc2C1=O	i	i	i	36	i	i	i
Cc1c(Cc2ccccc2)c(=O)oc2cc(OCC(=O)NCc3ccccn3)ccc12	i	i	i	78	i	88	70
O=Cc1cn(-c2ccccc2)nc1-c1cc2cc(O)ccc2oc1=O	34	i	i	32	i	82	57
NC(=NOC(=O)C=Cc1ccccc1Cl)c1ccccn1	nt	nt	nt	nt	i	nt	nt
Cc1cc(/C=C(\C#N)C(=O)Nc2ccc(F)cc2)c(C)n1-c1ccc(N2CCOCC2)c([N+](=O)[O-])c1	i	i	i	i	i	nt	nt
COc1ccc2c(COC(=O)CNS(=O)(=O)c3ccc(C)c(C)c3)cc(=O)oc2c1	i	i	nt	73	i	31	28
COc1cc2sc(-c3ccc(S(C)(=O)=O)cc3)c(C(=O)NCCCCO)c2cc1OC	31	i	nt	46	i	46	30
SMILES	GDH-TPI counter-1	Mtb betalactam	VHR inh abs	FBA Mtb inh	Mtb hypoxia inh	Mtb FBA inh conf	GDH-TPI counter-2	others
CC(C)Oc1ccc(Br)cc1C(=O)NN=Cc1c[nH]c2ccccc12	nt	nt	nt	nt	i	nt	nt
CCN(CC)CCN1C(=O)c2ccccc2NC1c1cc(OC)c(OC)c(OC)c1 (stereo not given)	i	i	i	107	i	+	+
CNC(=O)/C(C#N)=C/c1c(N2CCN(c3ccccc3)CC2)nc2c(C)cccn2c1=O	i	i	nt	36.6	i	i	i
COC(=O)C1CC(c2ccccc2)C(C)C1(C)C (stereo not given)	nt	nt	nt	nt	i	nt	nt
CC(C)c1c(C(=O)NN=Cc2ccccc2C(=O)O)nnn1-c1nonc1N	nt	nt	nt	nt	i	nt	nt
CC1=NCCc2c1[nH]c1cc(O)ccc21	i	i	nt	74	i	94	48
CSCCC(C(=O)NCCCCCCCCCCC(=O)N1CCNCC1)n1cc(CCO)nn1 (stereo not given)	nt	nt	nt	nt	i	nt	nt
CN1C[C@@H](c2ccc(Cl)c(Cl)c2)[C@@]2(COc3ccccc3C2=O)[C@@]12C(=O)Nc1ccccc12	nt	nt	nt	nt	i	nt	nt
O=C(NN=C/C(Cl)=C/c1ccccc1)c1ccc2c(c1)OCO2	nt	nt	nt	nt	i	nt	nt
COc1ccc(CNC(=O)CC(C)=NNC(=O)COc2ccc(Br)cc2)cc1	nt	nt	nt	nt	i	nt	nt
Cc1cc(N2CCN(C)CC2)nc2ccc(NC(=O)CCC(=O)NCc3ccco3)cc12	i	i	i	32	i	68	69
O=C(O)c1cccc(N(CCO)CCO)c1	i	i	i	38.7	i	98.6	75.3
COc1ccc(N2CC(NS(=O)(=O)c3cccnc3)CC2=O)cc1OC (stereo not given)	i	i	nt	30	i	106	77
CCOC(=O)C(=CN=C(N)Nc1nc2ccccc2o1)C(=O)OCC	i	i	i	31.5	i	29.4	22.6
O=S(=O)(NN=Cc1cccc(OC2CSC2)c1)c1ccccc1	nt	nt	nt	nt	i	nt	nt
O=C(Nc1cccc2ccccc12)N1CCc2ccccc2C1	i	i	i	42.9	nt	i	i	GDH-TPI dose=i
Cc1ccc(S(=O)(=O)c2c(N)n(CCN3CCOCC3)c3nc4ccccc4nc23)cc1C	i	i	i	i	nt	nt	nt
CS(=O)(=O)c1ccc(Cl)c(C(=O)NC2CCSc3ccccc32)c1 (stereo not given)	i	i	i	64	i	i	i
CC(/C=C/c1cccc([N+](=O)[O-])c1)=NNC(=O)c1cccnc1	nt	nt	nt	nt	i	nt	nt
Cc1cc(N=Cc2c(O)n(-c3cccc(Cl)c3)c(=O)c3ccccc23)no1	i	i	i	57	i	106	83
CCCC(=O)N1CCN(c2nc(CC(C)C)c3c(c2C#N)CCC3)CC1	i	i	i	32	nt	159	120
Cc1cc(C=NNC(=O)Cn2c3ccccc3c(=O)c3ccccc32)c(C)n1-c1ccccc1	nt	nt	nt	nt	i	nt	nt
NC(=O)CSc1oc(-c2ccc(F)cc2)nc1S(=O)(=O)c1ccccc1	i	i	i	62.0	i	158.2	89.0
CCOC(=O)Cn1c(C(F)(F)F)nc2nc(Cl)c(Cl)nc21	i	nt	nt	55	nt	102	62
Cc1cc(=O)oc2c(C)c(OCC(=O)N3CCC(C(=O)O)CC3)ccc12	i	i	i	49.3	nt	i	15.5
N#CCCN(C(=O)COc1ccc(F)cc1Br)c1ccccc1F	i	i	i	28.2	i	i	i	GDH-TPI dose=i
CCC(=O)c1cn(C(CCC(OC)OC)CC(=O)OC(C)(C)C)cc1CC (stereo not given)	nt	nt	nt	nt	i	nt	nt
